Screening data as filed in PubChem BioAssay.
A selection: hits, their analogues and other compounds. The true share with any hit is near 0.82%.
Keap1-Nrf2 PPI: Keap1-Nrf2 protein-protein interaction inhibitors, primary screen, biochemical, fluorescence polarization, single point; AID 504523, 2011; Keap1 Kelch-Nrf2 peptide fluorescence polarization, 1536-well; inhibition, % at 9.4 µM; Kelch-like ECH-associated protein 1 (Homo sapiens), Q14145; 340,000 tested, 0.15% active; in the data active = inhibition above about 12%;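 note: human Keap1 Kelch domain with fluorescein labeled Nrf2 9mer peptide probe; higher means more block of Keap1 binding to Nrf2 peptide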
Target sequence (Q14145 whole entry, looked up, the tested form may be a part): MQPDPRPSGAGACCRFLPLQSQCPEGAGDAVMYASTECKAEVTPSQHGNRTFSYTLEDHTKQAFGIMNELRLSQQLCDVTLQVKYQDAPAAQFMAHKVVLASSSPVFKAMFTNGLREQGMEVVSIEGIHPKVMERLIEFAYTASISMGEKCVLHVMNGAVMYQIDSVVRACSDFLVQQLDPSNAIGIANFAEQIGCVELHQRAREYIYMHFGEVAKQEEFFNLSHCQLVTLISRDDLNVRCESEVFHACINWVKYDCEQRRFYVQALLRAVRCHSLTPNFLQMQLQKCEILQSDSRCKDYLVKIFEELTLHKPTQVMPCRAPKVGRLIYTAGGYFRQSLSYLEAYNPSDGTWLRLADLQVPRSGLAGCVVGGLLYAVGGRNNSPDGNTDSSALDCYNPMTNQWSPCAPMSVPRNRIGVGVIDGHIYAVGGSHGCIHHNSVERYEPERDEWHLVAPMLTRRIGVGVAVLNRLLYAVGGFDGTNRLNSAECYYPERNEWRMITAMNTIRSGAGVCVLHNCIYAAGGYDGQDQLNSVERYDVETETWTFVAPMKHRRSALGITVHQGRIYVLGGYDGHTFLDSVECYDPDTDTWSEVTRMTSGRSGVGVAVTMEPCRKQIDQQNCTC
RTF Ca sens inh: cardiac RTF calcium sensitivity inhibitors, primary screen, biochemical, IANBD-TnC fluorescence, EC70 calcium; IANBD-labeled cardiac RTF, Ca2+ fluorescence; inhibition, % at 7.15 µM; 340,000 tested, 0.12% active;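 active = inhibition above the mean inhibition of all tested compounds plus 3 SD, cut at about 17% in these data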;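 note: assay run at fixed EC70 calcium of 1.6 mM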
eLon inh: inhibitors of E. coli Lon protease, primary screen, biochemical, fluorescence polarization. P0A9M0. purified E. coli Lon protease. inhibition, % at 7.94 µM. 360,000 tested, 0.42% active. AID 602123, 2011; in the data active = inhibition above about 13%, passing the limit was not always enough
C-LANA FP: inhibitors of KSHV C-LANA binding to DNA, primary screen, biochemical, fluorescence polarization, FAM-LBS DNA, MBP-C-LANA, single point | inhibition, % at 9 µM | 340,000 tested, 0.078% active | AID 504423, 2011;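 active = highest replicate inhibition at or above 60% at 9 µM, even if other replicates fall short; inactive = all replicates below 60% inhibition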
RTF Ca sens act: cardiac RTF calcium sensitivity activators, primary screen, biochemical, IANBD-TnC fluorescence, EC20 calcium; AID 493008, 2010; 340,000 tested, 0.24% active; Troponin I, cardiac muscle (Homo sapiens) + Troponin T, cardiac muscle (Homo sapiens) + …; activation, % at 7.2 µM; IANBD-labeled TnC RTF fluorescence at EC20 calcium; 0% EC20 calcium, 100% full calcium;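 active = activation above the mean over all tested compounds plus 3 SD, cut at about 30% in these data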;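 note: rise in fluorescence read as greater calcium sensitivity of cardiac thin filaments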
eLon confirm: E. coli Lon protease inhibitor retest, confirmation, biochemical, fluorescence polarization; shares compounds with eLon inh; 1,400 tested, 31% active; purified E. coli Lon; inhibition, % at 7.94 µM; in the data active = inhibition above about 16%
A number is an active result; – = inactive; ? = inconclusive; · = not tested or not shown; + = active, no number.

SMILES | Keap1-Nrf2 PPI | RTF Ca sens inh | eLon inh | C-LANA FP | RTF Ca sens act | eLon confirm
CCC1C2CN(C(C)=O)CC=C2C(C#N)=C(N)C1(C#N)C#N (stereo not given) | – | – | – | – | – | ·
O=C1N[C@@H](Cc2ccccc2)C(=O)N2[C@H]1C[C@]1([C@]34C[C@H]5C(=O)N[C@@H](Cc6ccccc6)C(=O)N5[C@H]3N(S(=O)(=O)c3ccccc3)c3ccccc34)c3ccccc3N(S(=O)(=O)c3ccccc3)[C@H]21 | – | – | 55 | – | – | –
C[C@@H]1CCCCO[C@@H](CN(C)C(=O)CCCN(C)C)[C@@H](C)CN([C@H](C)CO)C(=O)c2cc(N(C)C)ccc2O1 | · | · | – | · | · | ·
COc1ccc(C(C)(O)c2nc(-c3ccccc3OC)cs2)cc1 (stereo not given) | · | · | – | · | · | ·
CN(C)CCNc1ncnc2c1ncn2[C@H]1CN(Cc2ccc(Cl)cc2)C[C@@H](CO)O1 | · | · | – | · | · | ·
O=C1CCCC/C1=C\Nc1ccc(O)cc1 | – | – | 19 | – | – | –
O=C(COC(=O)c1ccccc1C(=O)N1CCN(c2ccccc2)CC1)Nc1ccc(F)cc1 | – | – | 22 | – | – | –
COC(=O)[C@]12CCCCC=C1N(CCC1=CCCCC1)C(=O)[C@H](CC(=O)N1CCCCC1)C2 | · | · | – | · | · | ·
CCN(CC)C(=O)CSc1nnc2nnc3cc(OC)ccc3n12 | · | · | 132 | · | · | 118
O=C1c2ccc3c4c(ccc(c24)C(=O)N1CCCCO)C(=O)N(CCCCO)C3=O | – | – | 50 | – | – | 50
CCOC(=O)c1ccc(CNC(=O)CSc2nnc(-c3ccncc3)o2)cc1 | – | – | – | – | – | ·
Cc1ccc2nc(-c3cccc(Br)c3)c(Cc3ccccn3)n2c1 | · | · | – | · | · | ·
O=C(NCCc1ccccc1)c1cccc(NC(=O)C2CCCC2)c1 | – | – | 16 | – | – | –
Cc1[nH]c2ccccc2c1/C=N/NC(=O)CNC(=O)c1ccco1 | – | · | – | – | · | ·
O=C(NCc1cccnc1)c1cc(C2CCCN(S(=O)(=O)c3cccs3)C2)on1 (stereo not given) | · | · | – | · | · | ·
CC[C@@H](C)[C@@H](CO)NC(=O)[C@H]1O[C@@H](n2cnc3c(N)ncnc32)[C@H](O)[C@@H]1O | · | · | – | · | · | ·
COc1ccccc1N1CCN(Cc2ccc(OC)c(OC)c2OC)CC1 | – | – | – | – | – | ·
COc1ccc(Cl)cc1S(=O)(=O)n1ccnc1C(C)C | – | – | 16.9 | – | – | –
Cc1ccc(NC(=O)CSc2nnc(-c3ccco3)c(-c3ccco3)n2)cc1 | – | – | 161.3 | – | – | –
CCNC(=O)C1CCCN(C(=O)c2ccc3c(c2)CCO3)CC1 (stereo not given) | · | · | – | · | · | ·
CC1(C(=O)NCc2cccs2)Cc2c(-c3ccc4c(c3)OCO4)ccnc2O1 (stereo not given) | · | · | – | · | · | ·
COc1ccc(NC(=O)NNc2cc(N3CCOCC3)nc(N3CCOCC3)n2)cc1 | – | – | 33.7 | – | – | –
COc1ccccc1CN1C[C@@H]2C[C@@H](c3ccc(C)cc3)N3CCC[C@@]23C1=O | – | – | – | – | – | ·
Cc1cc2cc(CNC(=O)Nc3ccc(Cl)c(Cl)c3)ccc2n1C | – | – | 23 | – | – | –
N#C/C(=C\c1ccccc1)C(=O)NCCN1CCOCC1 | – | – | – | – | – | ·
SMILES | Keap1-Nrf2 PPI | RTF Ca sens inh | eLon inh | C-LANA FP | RTF Ca sens act | eLon confirm
CCCCn1nnnc1C(c1ccccc1)N1CCN(c2ncccc2C(F)(F)F)CC1 (stereo not given) | · | · | – | · | · | ·
Cc1ccsc1C1C=C(c2cccc(Br)c2)Nc2ncnn21 (stereo not given) | – | – | 59.7 | – | 46.4 | 66.3
Cn1c(CNc2ccc(Cl)cc2)nnc1SCc1ccccc1 | – | – | + | – | – | –
O=C(NCCCN1CCCC1)Nc1ccccc1[N+](=O)[O-] | – | – | 16 | – | – | –
O=C(NCc1ccccc1)C1Cc2c(-c3ccc(Cl)cc3)ccnc2O1 (stereo not given) | · | · | – | · | · | ·
C[C@H](O)[C@@H]1CN2CCc3c([nH]c4ccccc34)[C@@H]2C[C@@H]1N(C)C(=S)NCCc1ccccc1 | · | · | 197.3 | · | · | 120.6
Nc1cccc2c(O)cc(S(=O)(=O)O)cc12 | ? | – | 65 | 117 | – | –
ON=C1C2CC=C(c3ccccc3)C1CCC2 (stereo not given) | – | – | – | – | – | ·
COc1ccc(C2=Nc3ccccc3NC(=O)C2N(CCc2ccccc2)C(=O)c2cccs2)cc1 (stereo not given) | · | · | – | · | · | ·
CCc1nnc(NC(=O)C2c3ccccc3Oc3ccccc32)s1 | – | – | 19 | – | – | –
CC(CN1c2ccccc2Sc2ccccc21)N(C)C (stereo not given) | – | – | – | – | – | ·
O=C(O)c1cccc2cc(-c3ccccc3)oc(=O)c12 | – | – | – | – | – | ·
CCOc1ccc(Nc2nc(NCC(=O)O)nc(N)c2[N+](=O)[O-])cc1 | – | – | 19 | – | – | –
Nc1cnccc1C(=O)O | – | – | 131 | – | 39 | 80
CC(C)c1ccc(NC(=O)C2(C)Cc3c(-c4ccccc4)ccnc3O2)cc1 (stereo not given) | · | · | – | · | · | ·
N#Cc1cccc(C(Br)S(=O)(=O)c2ccccc2)c1 (stereo not given) | · | · | – | · | · | ·
CCC(=O)Nc1nnc(C(C)(C)C)s1 | – | – | 18 | – | – | –
O=C(c1ccccc1NS(=O)(=O)c1cccs1)N1CCCC1 | – | – | 20 | – | – | –
COc1ccc(N2C(=O)CS(=O)C(c3ccccc3)C2=O)cc1 (stereo not given) | – | – | 24.2 | – | – | 30.6
O=C1c2cccc3c(O)ccc(c23)C(=O)N1Cc1ccccc1 | – | – | + | 92 | 957 | +
COC(=O)c1c(C)c2c(C)cc3ccccn3c-2c1C(=O)OC | – | – | 45 | – | – | –
Cc1ccc(-c2csc3nc(C)n(-n4cccc4)c(=O)c23)o1 | – | – | 20.7 | – | – | –
CCc1nc2ccc(C(=O)NCCOc3ccc(OC)cc3)cn2c1N(CC)CCN(C)C | · | · | – | · | · | ·
COc1cccc(=O)c2c(C)n(-c3cc(C)cc(C)c3)c(C)c12 | – | – | – | – | – | ·
COc1ccccc1NC(=O)NC(=O)N(C(C)C)S(C)(=O)=O | – | – | – | – | – | ·
